Activity calls are given as the source filed them. The calls were made as follows: active = hit-call score of the fitted dose curve at least 0.9, where 1 is the maximum; inactive = score below 0.9.
What was measured:
[1] = read-out: Thrombomodulin, THBD (gene 7056); assay: BSK_CASM3C_Thrombomodulin: BioMAP Diversity Plus: CASM3C Assay for Thrombomodulin Biomarker Activity (AID 2283051); conditions: primary human coronary artery smooth muscle cells; actives raise or lower the signal;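 also: thrombomodulin protein level measured by ELISA 24 h after dosing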
[2] = read-out: Tissue Factor, F3 (gene 2152); assay: BSK_CASM3C_TissueFactor: BioMAP Diversity Plus: CASM3C Assay for Tissue Factor Biomarker Activity (AID 2283052); conditions: primary human coronary artery smooth muscle cells; actives raise or lower the signal;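 also: cell surface tissue factor protein level read by ELISA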
[3] = read-out: Interferon-gamma inducible Protein 10 (IP10), CXCL10 (gene 3627); assay: BSK_hDFCGF_IP10: BioMAP Diversity Plus: hDFCGF Assay for Interferon-gamma inducible Protein 10 (IP10) Biomarker Activity (AID 2283053); conditions: primary human foreskin fibroblasts; actives raise or lower the signal
In short: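 IP-10 levels, quantified by ELISA, are taken from human foreskin fibroblast cultures 24 h after chemical treatment, with DMSO serving as negative control and baseline for bidirectional analysis.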

[4] = read-out: Urokinase-type plasminogen activator receptor (uPAR), PLAUR (gene 5329); assay: BSK_CASM3C_uPAR: BioMAP Diversity Plus: CASM3C Assay for Urokinase-type plasminogen activator receptor (uPAR) Biomarker Activity (AID 2283054); conditions: primary human coronary artery smooth muscle cells; actives raise or lower the signal;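 also: cell-surface uPAR protein level quantified by ELISA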
[5] = read-out: Vascular cell adhesion molecule 1 (VCAM1), VCAM1 (gene 7412); assay: BSK_CASM3C_VCAM1: BioMAP Diversity Plus: CASM3C Assay for Vascular cell adhesion molecule 1 (VCAM1) Biomarker Activity (AID 2283055); conditions: primary human coronary artery smooth muscle cells; actives raise or lower the signal;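 also: VCAM-1 protein level quantified by ELISA on the cells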
[6] = read-out: Collagen III, COL3A1 (gene 1281); assay: BSK_hDFCGF_CollagenIII: BioMAP Diversity Plus: hDFCGF Assay for Collagen III Biomarker Activity (AID 2283056); conditions: primary human foreskin fibroblasts; actives raise or lower the signal
In short: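 Human foreskin primary fibroblasts were exposed to test chemicals for 24 h, after which collagen III was quantified by ELISA. Activity was fitted bidirectionally against DMSO as negative control and baseline.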

[7] = read-out: Epidermal growth factor receptor (EGFR), EGFR (gene 1956); assay: BSK_hDFCGF_EGFR: BioMAP Diversity Plus: hDFCGF Assay for Epidermal growth factor receptor (EGFR) Biomarker Activity (AID 2283057); conditions: primary human foreskin fibroblasts; actives raise or lower the signal
In short: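 Measured by ELISA: EGFR levels on primary human foreskin fibroblasts 24 h after chemical treatment, analysed relative to DMSO with bidirectional fitting.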

[8] = read-out: Interleukin-8 (IL8), CXCL8 (gene 3576); assay: BSK_hDFCGF_IL8: BioMAP Diversity Plus: hDFCGF Assay for Interleukin-8 (IL8) Biomarker Activity (AID 2283058); conditions: primary human foreskin fibroblasts; actives raise or lower the signal
In short: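 hDFCGF human dermal fibroblasts; 24 h chemical exposure; IL-8 by ELISA; bidirectional curve fit vs DMSO baseline; gain or loss of signal scored.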

[9] = BSK_hDFCGF_Proliferation: Cell Proliferation Assessment in the BioMAP Diversity Plus: hDFCGF Assay (AID 2283059); conditions: primary human foreskin fibroblasts;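 also: curves fitted for both rise and fall of signal versus DMSO baseline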
In short: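 Steps: dose primary human dermal fibroblasts (foreskin); […] fix in 10% TCA; stain with 0.1% SRB; read 560 nm; fit gain or loss of signal against DMSO.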

[10] = read-out: Macrophage colony-stimulating factor (MCSF), CSF1 (gene 1435); assay: BSK_hDFCGF_MCSF: BioMAP Diversity Plus: hDFCGF Assay for Macrophage colony-stimulating factor (MCSF) Biomarker Activity (AID 2283060); conditions: primary human foreskin fibroblasts; actives raise or lower the signal
In short: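 Human foreskin primary fibroblasts were treated with test chemical for 24 h, and M-CSF was then measured by ELISA. Data were fitted bidirectionally against DMSO as the negative control and activity baseline.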

[11] = BSK_hDFCGF_SRB: Viability Assessment in the BioMAP Diversity Plus: hDFCGF Assay (AID 2283061); conditions: primary human foreskin fibroblasts;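 also: cells exposed to compound for 24 h before the read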
In short: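 Human foreskin primary fibroblasts were treated with compound and assessed 24 h after dosing. Total protein was measured by sulforhodamine B staining (0.1% SRB after 10% TCA fixation, 560 nm read) as a cytotoxicity marker, with bidirectional fitting against DMSO baseline.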

[12] = read-out: TIMP metallopeptidase inhibitor 1 (TIMP1), TIMP1 (gene 7076); assay: BSK_hDFCGF_TIMP1: BioMAP Diversity Plus: hDFCGF Assay for TIMP metallopeptidase inhibitor 1 (TIMP1) Biomarker Activity (AID 2283062); conditions: primary human foreskin fibroblasts; actives raise or lower the signal
In short: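 Primary human foreskin fibroblasts in the hDFCGF system were dosed with compound for 24 h, then TIMP-1 was measured by ELISA. Activity was fitted bidirectionally relative to DMSO control; parallel SRB staining assessed cytotoxicity.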

[13] = read-out: Monokine induced gamma interferon (MIG), CXCL9 (gene 4283); assay: BSK_hDFCGF_MIG: BioMAP Diversity Plus: hDFCGF Assay for Monokine induced gamma interferon (MIG) Biomarker Activity (AID 2283063); conditions: primary human foreskin fibroblasts; actives raise or lower the signal
In short: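 ELISA read-out of MIG from primary human dermal fibroblasts 24 h post-dosing. Gain or loss of signal fitted bidirectionally, DMSO as baseline.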

[14] = read-out: Matrix Metallopeptidase 1 (MMP1), MMP1 (gene 4312); assay: BSK_hDFCGF_MMP1: BioMAP Diversity Plus: hDFCGF Assay for Matrix Metallopeptidase 1 (MMP1) Biomarker Activity (AID 2283064); conditions: primary human foreskin fibroblasts; actives raise or lower the signal
In short: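 Primary human foreskin fibroblasts in the hDFCGF system were dosed with test chemical, and MMP1 was measured by ELISA 24 h later. Values come from bidirectional curve fitting against the DMSO baseline.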

[15] = read-out: Vascular cell adhesion molecule 1 (VCAM1), VCAM1 (gene 7412); assay: BSK_hDFCGF_VCAM1: BioMAP Diversity Plus: hDFCGF Assay for Vascular cell adhesion molecule 1 (VCAM1) Biomarker Activity (AID 2283065); conditions: primary human foreskin fibroblasts; actives raise or lower the signal;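 as to AC50: VCAM-1 protein level quantified by ELISA after 24 h chemical exposure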
In short: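 Primary human foreskin fibroblasts (hDFCGF system) were dosed with chemical and VCAM-1 was measured by ELISA 24 h later. Bidirectional curve fitting used DMSO as negative control and activity baseline.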

[16] = read-out: Plasminogen activator inhibitor-1 (PAI1), SERPINE1 (gene 5054); assay: BSK_hDFCGF_PAI1: BioMAP Diversity Plus: hDFCGF Assay for Plasminogen activator inhibitor-1 (PAI1) Biomarker Activity (AID 2283066); conditions: primary human foreskin fibroblasts; actives raise or lower the signal
In short: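 PAI-1 levels, determined by ELISA, served as the endpoint in human foreskin fibroblast cultures exposed to compound for 24 h, with DMSO as baseline.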

[17] = read-out: Intercellular Adhesion Molecule 1 (ICAM1), ICAM1 (gene 3383); assay: BSK_KF3CT_ICAM1: BioMAP Diversity Plus: KF3CT Assay for Intercellular Adhesion Molecule 1 (ICAM1) Biomarker Activity (AID 2283067); conditions: primary human keratinocytes with fibroblasts; actives raise or lower the signal
In short: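 Human keratinocyte plus foreskin fibroblast primary co-culture was exposed to chemical for 24 h. ICAM-1 was then quantified by ELISA, and the data were fit bidirectionally against DMSO as the negative control and baseline.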

[18] = read-out: Interferon-gamma inducible Protein 10 (IP10), CXCL10 (gene 3627); assay: BSK_KF3CT_IP10: BioMAP Diversity Plus: KF3CT Assay for Interferon-gamma inducible Protein 10 (IP10) Biomarker Activity (AID 2283068); conditions: primary human keratinocytes with fibroblasts; actives raise or lower the signal
In short: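 KF3CT co-culture (keratinocytes + foreskin fibroblasts), 24 h compound, IP-10 by ELISA; bidirectional fit vs DMSO baseline.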

[19] = BSK_KF3CT_SRB: Viability Assessment in the BioMAP Diversity Plus: KF3CT Assay (AID 2283069); conditions: primary human keratinocytes with fibroblasts
In short: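 Human primary keratinocyte plus foreskin fibroblast co-culture exposed to chemicals for 24 h. Total protein measured by 0.1% sulforhodamine B staining after 10% TCA fixation, read at 560 nm; bidirectional fitting versus DMSO baseline.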

[20] = read-out: Interleukin-1 alpha (IL1a), IL1A (gene 3552); assay: BSK_KF3CT_IL1a: BioMAP Diversity Plus: KF3CT Assay for Interleukin-1 alpha (IL1a) Biomarker Activity (AID 2283070); conditions: primary human keratinocytes with fibroblasts; actives raise or lower the signal
In short: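 Human keratinocyte plus foreskin fibroblast primary co-culture, sampled 24 h after chemical dosing. IL-1a measured by ELISA; responses fitted bidirectionally against DMSO baseline (negative control), so gain or loss of signal both count.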

CNC(=O)Oc1cccc2c1OC(C)(C)O2
outcome [1]: inactive | outcome [2]: inactive | outcome [3]: inactive | outcome [4]: inactive | outcome [5]: inactive | outcome [6]: inactive | AC50 [7]: 12.2 µM (active) | outcome [8]: inactive | outcome [9]: inactive | outcome [10]: inactive | outcome [11]: inactive | outcome [12]: inactive | outcome [13]: inactive | outcome [14]: inactive | outcome [15]: inactive | outcome [16]: inactive | outcome [17]: inactive | outcome [18]: inactive | outcome [19]: inactive | outcome [20]: inactive

O=c1ccc(=O)[nH][nH]1
outcome [1]: inactive | outcome [2]: inactive | outcome [3]: inactive | outcome [4]: inactive | outcome [5]: inactive | outcome [6]: inactive | outcome [7]: inactive | outcome [8]: inactive | outcome [9]: inactive | outcome [10]: inactive | outcome [11]: inactive | outcome [12]: inactive | outcome [13]: inactive | outcome [14]: inactive | outcome [15]: inactive | outcome [16]: inactive | outcome [17]: inactive | outcome [18]: inactive | outcome [19]: inactive | outcome [20]: inactive

CCOC(=O)COc1cc(-c2nn(C)c(OC(F)F)c2Cl)c(F)cc1Cl
outcome [1]: inactive | outcome [2]: inactive | outcome [3]: inactive | outcome [4]: inactive | outcome [5]: inactive | outcome [6]: inactive | outcome [7]: inactive | outcome [8]: inactive | outcome [9]: inactive | outcome [10]: inactive | outcome [11]: inactive | outcome [12]: inactive | outcome [13]: inactive | AC50 [14]: 0.148 µM (active) | outcome [15]: inactive | outcome [16]: inactive | outcome [17]: inactive | outcome [18]: inactive | outcome [19]: inactive | outcome [20]: inactive

N#CSCSC#N
AC50 [1]: 31.3 µM (active) | outcome [2]: inactive | AC50 [3]: 1.09 µM (active) | AC50 [4]: 30.6 µM (active) | AC50 [5]: 19.3 µM (active) | AC50 [6]: 2.52 µM (active) | AC50 [7]: 1.68 µM (active) | AC50 [8]: 3.03 µM (active) | AC50 [9]: 0.225 µM (active) | AC50 [10]: 1.93 µM (active) | AC50 [11]: 0.66 µM (active) | outcome [12]: inactive | AC50 [13]: 1.78 µM (active) | AC50 [14]: 3.17 µM (active) | AC50 [15]: 1.71 µM (active) | AC50 [16]: 2.32 µM (active) | AC50 [17]: 5.57 µM (active) | AC50 [18]: 8.38 µM (active) | AC50 [19]: 4.78 µM (active) | AC50 [20]: 8.09 µM (active)

CC(C)=CC1C(C(=O)OCN2C(=O)C3=C(CCCC3)C2=O)C1(C)C (stereo not given)
outcome [1]: inactive | outcome [2]: inactive | AC50 [3]: 30.1 µM (active) | outcome [4]: inactive | AC50 [5]: 13.6 µM (active) | AC50 [6]: 20 µM (active) | outcome [7]: inactive | outcome [8]: inactive | AC50 [9]: 15.5 µM (active) | AC50 [10]: 27.6 µM (active) | AC50 [11]: 30.7 µM (active) | outcome [12]: inactive | AC50 [13]: 33.5 µM (active) | outcome [14]: inactive | AC50 [15]: 25.8 µM (active) | AC50 [16]: 30.7 µM (active) | outcome [17]: inactive | outcome [18]: inactive | outcome [19]: inactive | outcome [20]: inactive

CCCOc1nn(C(=O)NS(=O)(=O)c2ccccc2C(=O)OC)c(=O)n1C
outcome [1]: inactive | outcome [2]: inactive | outcome [3]: inactive | outcome [4]: inactive | outcome [5]: inactive | outcome [6]: inactive | outcome [7]: inactive | outcome [8]: inactive | outcome [9]: inactive | outcome [10]: inactive | outcome [11]: inactive | outcome [12]: inactive | outcome [13]: inactive | outcome [14]: inactive | outcome [15]: inactive | outcome [16]: inactive | outcome [17]: inactive | outcome [18]: inactive | outcome [19]: inactive | outcome [20]: inactive

Source: PubChem BioAssay (EPA / NIEHS)
